Only some compounds are listed: those with a hit (about 8% of all), similar ones and a draw of the others.
HCMV inh: human cytomegalovirus inhibition. HFF cells, HCMV-luciferase reporter, 72 h; stronger effect = lower value. activity change, negative = inhibition, % at 57.5 µM. 410,000 compounds, 4.5% hits. AID 1259415; in the data active = activity change below about -60%; inconclusive = no clear call, values can overlap the other calls; inactive = above about -39%
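Two-dose cell screen: HFF monolayers treated with compounds and infected with luciferase-expressing HCMV at 1 PFU/cell, 72 h at 37C, then lysed for luciferase measurement.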
SARS PLpro yeast: inhibitors of SARS-CoV papain-like protease in yeast | 330,000 compounds, 0.19% hits | Potency, µM (doses to about 32.9 µM), actives largely listed as activators | S. cerevisiae expressing SARS-CoV PLpro, growth rescue | AID 485353; calls by dose curve; also: nearly all actives have a fitted effect of over 55% in size
HCV inh: HCV inhibition; 340,000 compounds, 3.4% hits; AID 651820; Huh7.5.1 HCVcc-Cre infection, luciferase reporter, 44 h; Potency, µM (top dose mostly 41.8 µM), most hits filed as inhibitors; active = well fitted inhibition curve with a large enough effect; inconclusive = small, poorly fitted or top-dose-only effect, or another doubt; inactive = no such curve, though single readings can be large or run the other way
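HCVcc-Cre virus at an moi near 0.5 was added right after compound to cells cultured 4 h from seeding (1,000 cells/well). Luciferase activity was determined 44 h later, 15 min after substrate addition at RT.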
Marburg entry inh: Marburg virus entry inhibition | AID 540276 | Marburg virus pseudotyped entry inhibition, cell reporter | Potency, µM (top dose mostly 37.8 µM), most hits filed as inhibitors | 300,000 compounds, 1.8% hits; calls by dose curve; tested in HEK293 cells
FMDV antiviral: blocks foot and mouth disease virus; FMDV antiviral cell-based qHTS; Potency, µM (titrated, usually from 57.9 µM), usual class: inhibitors; 410,000 compounds, 1.2% hits; AID 1159524; calls by dose curve; tested in HEK293T cells; also: read-out not given here; nearly all actives have a fitted effect of over 45% in size
Lassa entry inh: inhibitors of Lassa virus binding or cell entry. Lassa virus pseudotype entry inhibition, cell reporter. Potency, µM (top dose mostly 37.9 µM), most hits filed as inhibitors. 300,000 compounds, 1.2% hits; calls by dose curve; tested in HEK293 cells; also: nearly all actives have a fitted effect of over 50% in size
Hits are given with their value.

How did Cc1ccc(N(Cc2ccccc2)C(=O)c2cc(S(=O)(=O)N3CCOCC3)ccc2N2CCCC2)cc1 do in these assays?
HCMV inh: -61; SARS PLpro yeast: inactive; HCV inh: inconclusive; Marburg entry inh: inconclusive; FMDV antiviral: inactive; Lassa entry inh: inconclusive

What do the screens show for `CCOC(=O)C1(C)CCCN1C(=O)c1cccc(OC)c1` (stereo not given)?
HCMV inh: inactive; FMDV antiviral: inactive

How did O=S(=O)(c1cc(Br)ccc1Br)N1CCC(c2noc3ccccc23)CC1 do in these assays?
HCMV inh: inactive

Results for CC(=O)c1cc2c(cc1NC(=O)Cc1ccsc1)OCO2 ?
HCMV inh: inactive; SARS PLpro yeast: inactive; HCV inh: 5.62µM; FMDV antiviral: inactive

What do the screens show for `COCC1=Cc2cc3c(cc2C(C(C(=O)OC)C(=O)OC)N1C(=O)OC)OCO3` (stereo not given)?
Marburg entry inh: inactive

How did CCOc1ccc(NC(=O)c2ccc(NC(=O)c3ccccc3Br)cc2)cc1 do in these assays?
HCMV inh: inactive; SARS PLpro yeast: inactive; HCV inh: 5µM; Marburg entry inh: inconclusive; FMDV antiviral: inactive; Lassa entry inh: inactive

Results for CCC(=O)N1CCc2cc(Br)cc(S(=O)(=O)CCC(=O)NCCc3ccc(Cl)cc3)c21 ?
HCMV inh: inactive; Marburg entry inh: inactive; FMDV antiviral: inactive; Lassa entry inh: inconclusive

Results for O=C(NCC(c1ccco1)N1CCCC1)c1cc2cc(Cl)ccc2o1 (stereo not given) ?
HCMV inh: inactive; SARS PLpro yeast: inactive; HCV inh: 12.6µM; Marburg entry inh: inconclusive; FMDV antiviral: inactive; Lassa entry inh: inactive

What do the screens show for `COc1cc(C(=O)NC2CCN(C)CC2)ccc1Nc1ncc2c(n1)N(C1CCCCC1)CCC(=O)N2C`?
HCMV inh: inconclusive; HCV inh: 1.8µM; FMDV antiviral: inactive

How did O=C1C(Nc2ccc(O)cc2)=C/C(=N/S(=O)(=O)c2cccs2)c2ccccc21 do in these assays?
HCMV inh: -99; SARS PLpro yeast: inactive; HCV inh: 3.5µM; Marburg entry inh: 2.5µM; FMDV antiviral: 13µM; Lassa entry inh: 3.5µM

How did O=C(O)CCc1ccc(S(=O)(=O)Nc2ccc(OCc3ccccc3)cc2)cc1 do in these assays?
HCMV inh: inactive; SARS PLpro yeast: inactive; HCV inh: inconclusive; Marburg entry inh: inconclusive; FMDV antiviral: inactive; Lassa entry inh: inactive

Results for O=C(C1CC12CCN(Cc1cccc3cccnc13)CC2)N1CCN(Cc2cccs2)CC1 (stereo not given) ?
FMDV antiviral: inactive

How did Cc1ccsc1/C=N/NC(=O)c1ccc2c(c1)OCCO2 do in these assays?
HCMV inh: inactive; SARS PLpro yeast: inactive; HCV inh: inactive; Marburg entry inh: 3.16µM; FMDV antiviral: inactive; Lassa entry inh: inconclusive

Results for COc1cc(/C=C2\CCC(C)C3=C(c4cc(OC)c(OC)c(OC)c4)C(C#N)=C(N)OC32)cc(OC)c1OC (stereo not given) ?
HCMV inh: inactive; HCV inh: inconclusive; Marburg entry inh: inconclusive; FMDV antiviral: inconclusive; Lassa entry inh: 11.2µM

What do the screens show for `Cc1cccc(Oc2nc(-c3ccncc3)nc3ccccc23)c1`?
HCMV inh: inactive; SARS PLpro yeast: inactive; HCV inh: 7.08µM; Marburg entry inh: inconclusive; FMDV antiviral: inactive; Lassa entry inh: inactive

How did CCCN(CCC)c1nn2c(=O)c(C(=O)NCc3cccc(OC)c3)cnc2s1 do in these assays?
HCMV inh: inactive; FMDV antiviral: inactive; Lassa entry inh: inactive

Results for CCOCCCNC(=O)C(c1ccccc1)N(Cc1cccs1)C(=O)c1ccccc1O (stereo not given) ?
HCMV inh: inactive; SARS PLpro yeast: inactive; HCV inh: inconclusive; Marburg entry inh: inconclusive; FMDV antiviral: inactive; Lassa entry inh: inconclusive

How did O=C(O)c1ccc(NC(=O)c2cn(-c3ccccc3)nc2-c2ccccc2)cc1 do in these assays?
HCMV inh: inactive; SARS PLpro yeast: inactive; HCV inh: inactive; Marburg entry inh: inactive; FMDV antiviral: inactive; Lassa entry inh: inactive

What do the screens show for `COc1ccc(NC(=O)COc2ccc(/C=C/c3cc[n+](C)cc3)cc2OC)cc1`?
HCMV inh: inactive; SARS PLpro yeast: inactive; HCV inh: inactive; Marburg entry inh: inactive; FMDV antiviral: inactive; Lassa entry inh: inactive

Results for CCOc1cccc(/C=N/NC(=O)c2ccc3c(c2)OCCO3)c1O ?
HCMV inh: active; SARS PLpro yeast: inactive; HCV inh: inconclusive; Marburg entry inh: inconclusive; FMDV antiviral: inactive; Lassa entry inh: inconclusive

Results for COc1ccc(-c2sc3ccccc3c2C#Cc2cncn2C)cc1 ?
HCMV inh: inactive; SARS PLpro yeast: inactive; HCV inh: 3.55µM; FMDV antiviral: inactive

Results for COc1ccc(N(Cc2cc3ccccc3[nH]c2=O)C(=O)C2CCCO2)cc1 (stereo not given) ?
HCMV inh: -65; SARS PLpro yeast: inactive; HCV inh: inactive; Marburg entry inh: inactive; FMDV antiviral: inactive; Lassa entry inh: inactive

What do the screens show for `COc1ccccc1CN1CCC2(CC1)CCN(C(=O)c1c(C)noc1C)CC2`?
FMDV antiviral: inactive

How did CC(=O)c1cccc(Nc2nccc3c2cc(-c2cccc(C(F)(F)F)c2)n3C)c1 do in these assays?
HCMV inh: inactive

What do the screens show for `CC(C)(C)c1ccc(-n2ncc3c2CCCC3NC(=O)C2=NNC(=O)CC2)cc1` (stereo not given)?
HCMV inh: -81; SARS PLpro yeast: inactive; HCV inh: inconclusive; FMDV antiviral: inconclusive

Results for COc1cc(-c2ccc3sc(-c4ccsc4)c(C#CCO)c3c2)cc(OC)c1OC ?
HCMV inh: inactive; SARS PLpro yeast: inactive; HCV inh: 3.16µM; FMDV antiviral: inactive

What do the screens show for `Fc1ccc(CSc2ncnc3ccccc23)cc1`?
HCMV inh: -68; SARS PLpro yeast: inactive; HCV inh: inactive; Marburg entry inh: inconclusive; FMDV antiviral: inactive; Lassa entry inh: inactive

How did O=C(CN1C(=O)c2ccccc2S1(=O)=O)c1ccc(Cl)cc1Cl do in these assays?
HCMV inh: -91.5; HCV inh: inactive; Marburg entry inh: 0.282µM; FMDV antiviral: 2µM; Lassa entry inh: 0.562µM

What do the screens show for `Oc1ccccc1Nc1nc(-c2ccccc2)c2cc(Cl)ccc2n1`?
HCMV inh: inactive; Marburg entry inh: inactive; FMDV antiviral: inactive; Lassa entry inh: inactive

Results for CN(C)[C@@H]1C(=O)C(C(N)=O)=C(O)[C@@]2(O)C(=O)C3=C(O)c4c(O)ccc(Cl)c4[C@@](C)(O)[C@H]3C[C@@H]12 ?
HCMV inh: inactive; SARS PLpro yeast: inactive; HCV inh: 0.891µM; FMDV antiviral: inconclusive

Results for O=C(Nc1ccc(F)cc1F)c1ccc2c(O)c(S(=O)(=O)c3ccc(Cl)cc3)c(=O)[nH]c2c1 ?
HCMV inh: inactive; FMDV antiviral: inactive; Lassa entry inh: inactive

How did C#CCOCCOCCOCCNc1nc(N2CCN(C(=O)CCCCCCCCCCNC(=O)[C@@H](CCSC)n3cc(CCO)nn3)CC2)nc(N2CCN(C(=O)CCCCCCCCCCNC(=O)[C@@H]([C@H](C)O)n3cc(C)nn3)CC2)n1 do in these assays?
HCMV inh: -72; SARS PLpro yeast: inactive; HCV inh: inactive; FMDV antiviral: inactive
